We go through 20 compounds from PubChem BioAssay (EPA / NIEHS).

SMILES strings stand for the structures. Results filed as inconclusive are left out. The source made the active and inactive calls. The calls were made as follows: active = hit-call score of the fitted dose curve at least 0.9, where 1 is the maximum; inconclusive = response in the unintended direction; inactive = score below 0.9.

Sequence of human Peripheral-type Benzodiazepine Receptor (PBR), TSPO (gene 706) (P30536 whole entry, looked up): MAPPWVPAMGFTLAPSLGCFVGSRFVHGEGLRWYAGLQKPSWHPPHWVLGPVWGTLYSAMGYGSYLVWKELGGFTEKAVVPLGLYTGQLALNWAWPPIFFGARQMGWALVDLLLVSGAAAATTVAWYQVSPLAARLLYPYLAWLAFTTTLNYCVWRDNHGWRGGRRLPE
Sequence of rat Peripheral-type Benzodiazepine Receptor (PBR), Tspo (gene 24230) (P16257 whole entry, looked up): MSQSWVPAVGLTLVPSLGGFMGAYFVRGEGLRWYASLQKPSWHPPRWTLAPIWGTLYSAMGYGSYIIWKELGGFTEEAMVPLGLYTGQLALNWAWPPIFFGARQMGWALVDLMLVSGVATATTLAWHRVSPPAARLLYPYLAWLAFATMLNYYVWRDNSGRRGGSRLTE

The target of the first test is human Peripheral-type Benzodiazepine Receptor (PBR), TSPO (gene 706) (UniProt P30536). The test can be described thus: NVS_MP_hPBR: NovaScreen (NVS) Membrane Protein Assay for human Peripheral-type Benzodiazepine Receptor (PBR) (AID 2283331).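 Also: hits reduce radioligand binding relative to DMSO baseline.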 An outline of the steps:
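Using human colon-derived membranes, this one-endpoint binding test reads radioligand loss by scintillation after 1 h. Screening started at 25 uM in duplicate, with positive and negative controls on every plate, and actives moved to dose series.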
As to `Cc1ccc(OP(=O)(Oc2ccc(C)cc2C)Oc2ccc(C)cc2C)c(C)c1`, the AC50 – broadly, the concentration at which the activity in the assay is half-maximal – was 0.422 µM (active).
Take `Clc1cccc(Cl)c1`: the result was inactive.
With `Cc1ccccc1OP(=O)(Oc1ccccc1)Oc1ccccc1`, the AC50 is 1.28 µM (active).
`Cc1cccc(OP(=O)(Oc2cccc(C)c2)Oc2cccc(C)c2)c1`: the AC50 was 1.79 µM (active).
Still for that read-out and setting: as for `CCOP(=S)(OCC)SCS(=O)(=O)C(C)(C)C`, the figure is 12.9 µM (active); as for `CCOP(=O)(OCC)OC(=CCl)c1ccc(Cl)cc1Cl`, 2.12 µM (active).
In the case of `CCOP(=S)(OCC)O/N=C(\C#N)c1ccccc1`, the outcome was inactive.
Consider `Cc1ccccc1OP(=O)(Oc1ccccc1C)Oc1ccccc1C`, for which the half-maximal activity concentration (AC50) is 0.8 µM (active).
As for `CCOC(=O)C(SP(=S)(OC)OC)c1ccccc1` (stereo not given), the AC50 is 13.4 µM (active).
Still for that read-out and setting: the same measure for `CCCCOP(=O)(CCCC)OCCCC`: 6.98 µM (active).

The target of the next test is human Androgen Receptor (AR), AR (gene 367) (UniProt P10275). In words: NVS_NR_hAR: NovaScreen (NVS) Nuclear Receptor Binding Assay for human Androgen Receptor (AR) (AID 2283332). The method, boiled down: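 Actives from a duplicate 25 uM single-point screen went on to concentration series. Read-out after 20 h was scintillation counting of displaced radioligand in LnCAP extract, with DMSO as baseline.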
Sequence of human Androgen Receptor (AR), AR (gene 367) (P10275 whole entry, looked up): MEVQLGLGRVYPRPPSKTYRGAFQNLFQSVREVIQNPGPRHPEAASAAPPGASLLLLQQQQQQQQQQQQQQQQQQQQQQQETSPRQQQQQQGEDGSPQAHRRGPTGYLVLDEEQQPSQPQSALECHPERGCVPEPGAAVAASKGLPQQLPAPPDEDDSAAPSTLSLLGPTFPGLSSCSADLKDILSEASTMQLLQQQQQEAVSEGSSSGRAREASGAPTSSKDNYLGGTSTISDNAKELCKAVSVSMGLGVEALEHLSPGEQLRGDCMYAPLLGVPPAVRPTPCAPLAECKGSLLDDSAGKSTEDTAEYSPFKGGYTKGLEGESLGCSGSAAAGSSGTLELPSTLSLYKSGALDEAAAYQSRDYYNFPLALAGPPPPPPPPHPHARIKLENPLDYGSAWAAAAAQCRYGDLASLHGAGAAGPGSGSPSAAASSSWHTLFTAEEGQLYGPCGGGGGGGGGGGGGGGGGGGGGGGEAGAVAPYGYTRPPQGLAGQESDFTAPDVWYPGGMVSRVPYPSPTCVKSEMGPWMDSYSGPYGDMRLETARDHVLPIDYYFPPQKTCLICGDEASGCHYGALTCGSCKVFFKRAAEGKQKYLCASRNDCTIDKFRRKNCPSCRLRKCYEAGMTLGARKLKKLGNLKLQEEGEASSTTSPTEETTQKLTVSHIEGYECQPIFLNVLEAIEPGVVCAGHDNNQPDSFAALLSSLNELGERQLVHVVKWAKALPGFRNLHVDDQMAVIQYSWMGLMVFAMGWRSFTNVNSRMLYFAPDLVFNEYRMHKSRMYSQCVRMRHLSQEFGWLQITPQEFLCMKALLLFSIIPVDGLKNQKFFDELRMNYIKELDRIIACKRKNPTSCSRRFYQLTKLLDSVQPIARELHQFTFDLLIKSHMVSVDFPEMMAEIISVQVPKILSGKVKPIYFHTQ
Take `OC(Cc1ccccc1Cl)(Cn1[nH]cnc1=S)C1(Cl)CC1` (stereo not given): the result was inactive.
On to `O=C1C=CC(=O)c2ccccc21`, for which the AC50 is 33.9 µM (active).
Same read-out and setting: as for `Cc1cc(C(C)(C)c2ccc(O)c(C)c2)ccc1O`, the figure is 2.93 µM (active).
In the case of `Nc1c(Oc2ccccc2)cc(O)c2c1C(=O)c1ccccc1C2=O`, the compound was called inactive.
As to `[Cl][Sn]([c]1ccccc1)([c]1ccccc1)[c]1ccccc1`, the AC50 is 0.746 µM (active).

A further test has as its target rat Peripheral-type Benzodiazepine Receptor (PBR), Tspo (gene 24230) (UniProt P16257). The test can be described thus: NVS_MP_rPBR: NovaScreen (NVS) Membrane Protein Assay for rat Peripheral-type Benzodiazepine Receptor (PBR) (AID 2283335). The method, boiled down:
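Competitive displacement of specific radioligand from rat kidney membrane PBR, read by filtration and scintillation after 1 h. Compounds first tested at 25 uM in duplicate, then in concentration series; signal loss relative to DMSO.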
Take `O=C1c2ccccc2C(=O)C1C(=O)C(c1ccccc1)c1ccc(Cl)cc1` (stereo not given): the compound was called inactive.
For `Cc1ccc(OP(=O)(Oc2ccc(C)cc2C)Oc2ccc(C)cc2C)c(C)c1`, the AC50 was 1.06 µM (active).
Same read-out and setting: as for `Cc1ccccc1OP(=O)(Oc1ccccc1)Oc1ccccc1`, the figure is 0.284 µM (active); as for `Cc1cccc(OP(=O)(Oc2cccc(C)c2)Oc2cccc(C)c2)c1`, 1.26 µM (active); as for `CCOP(=S)(OCC)SCS(=O)(=O)C(C)(C)C`, 2.02 µM (active).
On the same count and under the same terms, the same measure for `CCOP(=O)(OCC)OC(=CCl)c1ccc(Cl)cc1Cl`: 1.65 µM (active).
Consider `CC(C)(COCC1CO1)COCC1CO1` (stereo not given), for which the outcome was inactive.
Same read-out and setting: the same measure for `CC1(C)[C@H](C(=O)O[C@H](C#N)c2cccc(Oc3ccccc3)c2)[C@@H]1/C=C(\Cl)C(F)(F)F`: “inactive”; for `Cc1cc(C(C)(C)c2ccc(O)c(C)c2)ccc1O`: “inactive”.
As to `CCOP(=S)(OCC)O/N=C(\C#N)c1ccccc1`, the AC50 is 16.2 µM (active).
Regarding `Cc1ccccc1OP(=O)(Oc1ccccc1C)Oc1ccccc1C`, the AC50 was 17.1 µM (active).
In the case of `CCOP(=S)(OCC)OP(=S)(OCC)OCC`, the concentration at half-maximal activity (AC50) was 17.8 µM (active).
On to `CCOC(=O)C(SP(=S)(OC)OC)c1ccccc1` (stereo not given), for which the AC50 was 7.41 µM (active).
Regarding `O=[N+]([O-])c1ccc(Nc2ccccc2)cc1`, the result was inactive.
On to `CCCCOP(=O)(CCCC)OCCCC`, for which the AC50 was 1.62 µM (active).
